Source: PubChem BioAssay AID1159580 (chemical genetic matrix, 2015)
Hit rate of the full screen: of about 5,500 compounds, about 2,000 (36%) were called active. About 18% were inconclusive and are not listed. Cut-off read from the data, not from the text of the source: active = normalized growth mostly below about 0.91 (no sharp cut-off); inconclusive = no clear call, values can overlap the other calls; inactive = mostly above about 0.92. This is one part of the list.

Test: chemical genetic growth profiling, strain panel (AID 1159580);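 note: tested at 20 µM; growth read once vehicle control cultures reached saturation at 30 °C; 1 = growth at the plate median or of vehicle wells; lower values mean less growth of the strain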
Conditions: growth OD

Measured: normalized growth

Cc1cc2cc3c(C)cc(=O)oc3c(C)c2o1
active: S. cerevisiae deletion strains, locus YLR418C, strain cdc73, stronger effect = lower value 0.83 | S. cerevisiae deletion strains, locus YML032C, strain rad52, stronger effect = lower value 0.8 | S. cerevisiae deletion strains, locus YMR125W, strain sto1, stronger effect = lower value 1.11 [resistant] | S. cerevisiae deletion strains, locus YNL248C, strain rpa49, stronger effect = lower value 0.861 | S. cerevisiae deletion strains, locus YNL307C, strain MCK1, stronger effect = lower value 0.905
inactive: S. cerevisiae deletion strains, locus YKL009W, strain mrt4, stronger effect = lower value 0.894 | S. cerevisiae deletion strains, locus YKL068W, stronger effect = lower value 1.01 | S. cerevisiae deletion strains, locus YKL085W, strain MDH1 (second series), stronger effect = lower value 0.992 | S. cerevisiae deletion strains, locus YKL085W, strain MDH1, stronger effect = lower value 0.992 | S. cerevisiae deletion strains, locus YKL160W, strain elf1, stronger effect = lower value 0.951 | S. cerevisiae deletion strains, locus YKL190W, strain CNB1, stronger effect = lower value 0.981 | S. cerevisiae deletion strains, locus YKR001C, strain vps1, stronger effect = lower value 0.916 | S. cerevisiae deletion strains, locus YKR026C, strain gcn3, stronger effect = lower value 0.987 | S. cerevisiae deletion strains, locus YKR091W, strain srl3, stronger effect = lower value 1.01 | S. cerevisiae deletion strains, locus YLL001W, strain dnm1, stronger effect = lower value 0.993 | S. cerevisiae deletion strains, locus YLL026W, stronger effect = lower value 0.981 | S. cerevisiae deletion strains, locus YLL041C, strain sdh2, stronger effect = lower value 1.01 | S. cerevisiae deletion strains, locus YLR027C, strain aat2, stronger effect = lower value 1 | S. cerevisiae deletion strains, locus YLR039C, strain RIC1, stronger effect = lower value 0.927 | S. cerevisiae deletion strains, locus YLR058C, strain SHM2, stronger effect = lower value 0.971 | S. cerevisiae deletion strains, locus YLR102C, strain apc9, stronger effect = lower value 0.994 | S. cerevisiae deletion strains, locus YLR113W, strain HOG1, stronger effect = lower value 1.02 | S. cerevisiae deletion strains, locus YLR221C, strain rsa3, stronger effect = lower value 0.947 | S. cerevisiae deletion strains, locus YLR258W, strain gsy2, stronger effect = lower value 0.956 | S. cerevisiae deletion strains, locus YLR262C, strain YPT6 (second series), stronger effect = lower value 0.994 | S. cerevisiae deletion strains, locus YLR262C, strain YPT6, stronger effect = lower value 0.912 | S. cerevisiae deletion strains, locus YLR268W, strain sec22, stronger effect = lower value 0.898 | S. cerevisiae deletion strains, locus YLR320W, strain mms22, stronger effect = lower value 0.909 | S. cerevisiae deletion strains, locus YLR330W, strain CHS5, stronger effect = lower value 0.984 | S. cerevisiae deletion strains, locus YLR342W, strain FKS1 (second series), stronger effect = lower value 0.915 | S. cerevisiae deletion strains, locus YLR342W, strain FKS1, stronger effect = lower value 0.994 | S. cerevisiae deletion strains, locus YLR357W, strain rsc2, stronger effect = lower value 1.1 | S. cerevisiae deletion strains, locus YLR370C, strain arc18, stronger effect = lower value 0.986 | S. cerevisiae deletion strains, locus YLR371W, strain rom2, stronger effect = lower value 0.99 | S. cerevisiae deletion strains, locus YLR384C, strain iki3, stronger effect = lower value 1 | S. cerevisiae deletion strains, locus YML016C, strain PPZ1, stronger effect = lower value 0.951 | S. cerevisiae deletion strains, locus YML120C, strain ndi1, stronger effect = lower value 0.996 | S. cerevisiae deletion strains, locus YML124C, strain tub3, stronger effect = lower value 0.986 | S. cerevisiae deletion strains, locus YMR058W, strain fet3, stronger effect = lower value 0.945 | S. cerevisiae deletion strains, locus YMR078C, strain ctf18, stronger effect = lower value 0.974 | S. cerevisiae deletion strains, locus YMR129W, stronger effect = lower value 1.02 | S. cerevisiae deletion strains, locus YMR205C, strain PFK2, stronger effect = lower value 1.03 | S. cerevisiae deletion strains, locus YMR223W, strain ubp8, stronger effect = lower value 0.936 | S. cerevisiae deletion strains, locus YMR231W, strain pep5, stronger effect = lower value 1 | S. cerevisiae deletion strains, locus YMR263W, strain SAP30, stronger effect = lower value 0.908 | S. cerevisiae deletion strains, locus YMR307W, strain GAS1, stronger effect = lower value 0.887 | S. cerevisiae deletion strains, locus YNL067W, strain RPL9B, stronger effect = lower value 0.897 | S. cerevisiae deletion strains, locus YNL071W, strain lat1, stronger effect = lower value 0.931 | S. cerevisiae deletion strains, locus YNL128W, strain TEP1, stronger effect = lower value 0.975 | S. cerevisiae deletion strains, locus YNL153C, strain GIM3, stronger effect = lower value 0.918 | S. cerevisiae deletion strains, locus YNL183C, strain NPR1, stronger effect = lower value 0.924 | S. cerevisiae deletion strains, locus YNL209W, strain ssb2, stronger effect = lower value 0.981 | S. cerevisiae deletion strains, locus YNL233W, strain BNI4, stronger effect = lower value 0.885 | S. cerevisiae deletion strains, locus YNL250W, strain rad50, stronger effect = lower value 0.963 | S. cerevisiae deletion strains, locus YNL271C, strain bni1, stronger effect = lower value 0.964 | S. cerevisiae deletion strains, locus YNL298W, strain CLA4, stronger effect = lower value 0.941 | S. cerevisiae deletion strains, locus YNL322C, strain KRE1 (second series), stronger effect = lower value 1 | S. cerevisiae deletion strains, locus YNL322C, strain KRE1, stronger effect = lower value 0.993 | S. cerevisiae deletion strains, locus YNR049C, strain mso1, stronger effect = lower value 1.01 | S. cerevisiae deletion strains, locus YNR052C, strain pop2, stronger effect = lower value 0.98 | S. cerevisiae deletion strains, locus YOL006C, strain TOP1, stronger effect = lower value 0.585 | S. cerevisiae deletion strains, locus YOL012C, strain htz1 0.819 | S. cerevisiae deletion strains, locus YOL147C, strain pex11, stronger effect = lower value 0.986 | S. cerevisiae deletion strains, locus YOR001W, strain rrp6, stronger effect = lower value 0.972 | S. cerevisiae deletion strains, locus YOR061W, strain CKA2, stronger effect = lower value 0.97 | S. cerevisiae deletion strains, locus YOR069W, strain VPS5, stronger effect = lower value 0.974 | S. cerevisiae deletion strains, locus YOR070C, strain gyp1, stronger effect = lower value 0.979 | S. cerevisiae deletion strains, locus YOR080W, strain dia2, stronger effect = lower value 1 | S. cerevisiae deletion strains, locus YOR083W, strain WHI5, stronger effect = lower value 0.941 | S. cerevisiae deletion strains, locus YOR106W, strain vam3, stronger effect = lower value 0.98 | S. cerevisiae deletion strains, locus YOR136W, strain idh2, stronger effect = lower value 0.969 | S. cerevisiae deletion strains, locus YOR144C, strain elg1, stronger effect = lower value 0.979 | S. cerevisiae deletion strains, locus YOR184W, strain ser1, stronger effect = lower value 0.875 | S. cerevisiae deletion strains, locus YOR231W, strain MKK1, stronger effect = lower value 0.926 | S. cerevisiae deletion strains, locus YOR265W, strain rbl2, stronger effect = lower value 0.995 | S. cerevisiae deletion strains, locus YOR270C, strain vph1, stronger effect = lower value 0.872 | S. cerevisiae deletion strains, locus YOR290C, strain snf2, stronger effect = lower value 0.949 | S. cerevisiae deletion strains, locus YOR316C, strain cot1, stronger effect = lower value 0.989 | S. cerevisiae deletion strains, locus YPL051W, strain arl3, stronger effect = lower value 0.982 | S. cerevisiae deletion strains, locus YPL055C, strain LGE1, stronger effect = lower value 0.88 | S. cerevisiae deletion strains, locus YPL078C, strain atp4, stronger effect = lower value 0.976 | S. cerevisiae deletion strains, locus YPL106C, strain sse1, stronger effect = lower value 0.92 | S. cerevisiae deletion strains, locus YPL240C, strain hsp82, stronger effect = lower value 0.994 | S. cerevisiae deletion strains, locus YPL241C, strain CIN2, stronger effect = lower value 0.985 | S. cerevisiae deletion strains, locus YPL256C, strain CLN2, stronger effect = lower value 0.993 | S. cerevisiae deletion strains, locus YPR119W, strain clb2, stronger effect = lower value 0.987 | S. cerevisiae deletion strains, locus YPR141C, strain kar3, stronger effect = lower value 0.996 | S. cerevisiae deletion strains, locus YPR163C, strain tif3, stronger effect = lower value 0.969 | S. cerevisiae deletion strains, locus YPR167C, strain met16, stronger effect = lower value 0.983 | S. cerevisiae deletion strains, strain wtn01, stronger effect = lower value 0.931 | S. cerevisiae strains, strain wild type, stronger effect = lower value 0.964
